IL1B secr inh = inflammasome signaling inhibition, IL-1 beta readout; THP-1 LPS/ATP IL-1B secretion, AlphaLISA, 16 h; hits give low values; activity change, % at 57.5 µM; 360,000 tested, 4.7% active; AID 743279; in the data active = activity change below about -50%; inconclusive = mostly about -30% to -49%; also: % is scaled to controls: 0 for no effect and ±100 for the full control effect
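THP-1 cells pretreated 1 hr with compounds (up to 57.5 uM final), then stimulated with LPS (250 ng/mL final) plus ATP (1.25 mM final); secreted IL-1B measured by AlphaLISA after 16 hr, decreased signal indicating inhibition.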
TGFb inhibitor = TGF-b pathway inhibition | HepG2 CAGA-GFP TGF-b/SMAD3 reporter, GFP fluorescence, 18 h; TGF-beta stimulated, 500 pg/mL final | 410,000 tested, 1.2% active | Potency, µM (titrated, usually from 46.1 µM), for the others: at the top dose activity, negative = inhibition, actives largely listed as inhibitors; also: potency is read from the fitted curve at half-maximal effect; % is scaled to controls: 0 for no effect and ±100 for the full control effect; nearly all actives have a fitted effect of over 65% in size
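HEPG2 CAGA-GFP cells (1000/well, DMEM with 1% FBS) were pre-incubated 2 h at 37 degrees C, given compound by pin tool, then stimulated with TGF-beta at 500 pg/mL final for 18 h before per-cell GFP fluorescence imaging.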
HepG2 tox = HepG2 cytotoxicity, counter-screen for TGF-b inhibitors; HepG2 CAGA-GFP viability, ATP luminescence, 18 h; Potency, µM (series often up to 46.1 µM), for inactives: top-dose activity change, negative = cytotoxicity, hits mostly cytotoxic; 410,000 tested, 0.76% active; also: potency is read from the fitted curve at half-maximal effect
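CellTiter-Glo luminescence gave cytotoxicity after 18 hours at 37 degrees C. The cells were HepG2 CAGA-GFP in 1% FBS DMEM, stimulated with 500 pg/mL TGF-beta after compound addition. %Activity was normalised to no-cell wells (complete cell-killing) and DMSO (no toxicity), and curves were fitted and classified.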
DT40 TDP1 no CPT = qHTS for Inhibitors of human tyrosyl-DNA phosphodiesterase 1 (TDP1): qHTS in cells in absence of CPT. DT40 Tdp1-/- hTDP1 cells, no CPT, ATP luminescence, 48 h. Potency, µM (titrated, usually from 46.2 µM), inactives show at the top dose activity change, negative = growth inhibition, hits mostly inhibitors. 420,000 tested, 15% active. AID 686978, 2013; also: potency is read from the fitted curve at half-maximal effect; % is scaled to controls: 0 for no effect and ±100 for the full control effect; nearly all actives have a fitted effect of over 55% in size
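Cells were dispensed at 400 per well, compounds added by pin tool, plates incubated ≥48 hr at 37 °C, then CellTiter-Glo added for 30 min at room temperature before luminescence reading. Line: DT40 Tdp1-/- complemented with hTDP1; camptothecin omitted.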
TDP1 inh = inhibitors of human tyrosyl-DNA phosphodiesterase TDP1. AID 485290. recombinant TDP1, AlphaScreen DNA substrate cleavage. 350,000 tested, 0.28% active. Potency, µM (titrated, usually from 130 µM), for inactives: at the highest dose activity change, negative = inhibition, usual class: inhibitors. Q9NUW8; also: potency is read from the fitted curve at half-maximal effect; % is scaled to controls: 0 for no effect and ±100 for the full control effect; nearly all actives have a fitted effect of over 40% in size
Target sequence (Q9NUW8 whole entry, looked up): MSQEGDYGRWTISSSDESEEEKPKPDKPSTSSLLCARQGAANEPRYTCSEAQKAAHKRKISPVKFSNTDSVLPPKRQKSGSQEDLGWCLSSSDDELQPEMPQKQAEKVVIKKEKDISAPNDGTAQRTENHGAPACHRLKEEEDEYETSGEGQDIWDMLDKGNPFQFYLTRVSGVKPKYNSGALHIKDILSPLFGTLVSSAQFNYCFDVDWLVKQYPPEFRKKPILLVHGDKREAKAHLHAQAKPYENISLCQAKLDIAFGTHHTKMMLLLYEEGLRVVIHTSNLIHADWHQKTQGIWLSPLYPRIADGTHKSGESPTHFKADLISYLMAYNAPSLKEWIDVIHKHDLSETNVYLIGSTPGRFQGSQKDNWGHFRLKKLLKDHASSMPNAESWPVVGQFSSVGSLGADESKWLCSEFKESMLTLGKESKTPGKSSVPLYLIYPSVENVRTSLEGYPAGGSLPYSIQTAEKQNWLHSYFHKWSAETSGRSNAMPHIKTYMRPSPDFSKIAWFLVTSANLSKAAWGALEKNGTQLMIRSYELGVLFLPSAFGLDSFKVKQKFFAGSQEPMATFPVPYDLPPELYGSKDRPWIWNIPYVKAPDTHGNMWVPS
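Recombinant E. coli-expressed Tdp1 (1 nM) preincubated with compound 15 min at RT, then 5'-biotin/3'-phosphotyrosine-FITC DNA substrate (15 nM) added for 5 min. AlphaScreen beads (10 ug/ml) added, 10 min RT; tyrosine-FITC cleavage read as signal loss.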
TDP1 cell CPT = DT40-hTDP1 cell growth loss with CPT. chicken DT40 Tdp1-/-;hTDP1 cells + 20 nM CPT, ATP luminescence, 48 h. Potency, µM (highest dose often 46.2 µM), for inactives: at the top dose activity change, negative = growth inhibition, usual class: inhibitors. 420,000 tested, 12% active. AID 686979; also: potency is read from the fitted curve at half-maximal effect; % is scaled to controls: 0 for no effect and ±100 for the full control effect; nearly all actives have a fitted effect of over 55% in size
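Chicken DT40 Tdp1-/- cells complemented with human TDP1, 400 cells/well, exposed to compounds plus 20 nM camptothecin for at least 48 h at 37 C; viability read as ATP content by CellTiter-Glo luminescence.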
The depositor's hits bear a star; ? = inconclusive; / = no result shown; [ ] = dose if it differs, or a comment. The list is not random: actives were taken first. Their share in the collection is about 18%. Unless noted, calls follow the shape of the dose curve; as a rule, active = well fitted curve in the direction sought with a large enough effect; inconclusive = small, poorly fitted or top-dose-only effect, or another doubt; inactive = no such curve, though single readings can be large; an effect the other way counts as inactive or inconclusive.

SMILES | IL1B secr inh | TGFb inhibitor | HepG2 tox | DT40 TDP1 no CPT | TDP1 inh | TDP1 cell CPT
C[N+]1(C)CCO[C@](O)(c2ccc(-c3ccc([C@]4(O)C[N+](C)(C)CCO4)cc3)cc2)C1 | / | / | / | / | 2%[21 µM] | /
COC(=O)c1ccc(N2C(=O)CC(N3CCC(n4c(=O)[nH]c5ccccc54)CC3)C2=O)cc1 (stereo unspecified) | -2 | 11% | -4% | -25% | 9% | ?
CCOC(=O)c1ccc(NC(=O)c2nc[nH]c2C(=O)NCCNC(=O)c2[nH]cnc2C(=O)Nc2ccc(C(=O)OCC)cc2)cc1 | 13 | -9% | -4% | 3.7µM* | 1% | 2.9µM*
CC(C)(C)OC(=O)C(Br)CCBr (stereo unspecified) | / | / | / | / | 6% | /
N#Cc1ccc(C(=O)N2CCN(c3nc4ccc(F)cc4s3)CC2)cc1 | / | -9% | -12% | 2.3µM* | 0% | 2.3µM*
CCOC(=O)C(SP(=S)(OC)OC)c1ccccc1 (stereo unspecified) | / | / | / | / | -4% | /
O=C(Nc1nc2c(Cl)cccc2s1)c1ccc(S(=O)(=O)N2CCc3ccccc32)cc1 | / | ? | -4% | ? | 5% | ?
CC(=O)Nc1ccc(C2CN(C)CC2C(=O)c2ccc(Cl)cc2)cc1 (stereo unspecified) | -3 | -15% | 6% | 0% | 5% | 3%
COc1ccc(-c2cnnn2-c2ccc(NC(=O)c3ccc(S(=O)(=O)N(C)C)cc3)cc2)cc1 | / | 34% | -18% | 18µM* | 5% | 21µM*
Cc1ccc(-n2nc(C)c3c2OC(N)=C(C#N)C3c2cccs2)cc1 (stereo unspecified) | 47 | 1% | -3% | -2% | 13% | -1%
CCC(C)OC(=O)c1c(N)n(Cc2cccs2)c2nc3ccccc3nc12 (stereo unspecified) | ? | -17% | -43% | ? | -2% | ?
CCCN1CCc2cccc3c2C1Cc1ccc(O)c(O)c1-3 (stereo unspecified) | / | / | / | -89% | 5% | 3.7µM*
C=C1C=C(C(F)F)n2ncc(C(=O)NCc3ccccc3F)c2N1 | / | -4% | -8% | 11µM* | / | ?
COCCCn1c(N)c(C(=O)NCc2ccco2)c2nc3ccccc3nc21 | -19 | -21% | 2% | ? | / | ?
COC1CCC(OC2CC(C3(C)CCC4(CC(O)C(C)C(C(C)/C=C(\C)C(=O)C(C)CC(C)C(=O)O)O4)O3)OC3(OC(C4OC(O)(CO)C(C)CC4C)CC3C)C2C)OC1C (stereo unspecified) | -54* | ? | -5% | 0.15µM* | / | 0.15µM*
O=C(CCN1CCN(c2ccccc2)CC1)c1ccc(Br)cc1 | -17 | ? | -98% | 5.8µM* | / | 9.2µM*
COc1ccc(OC)c(C(Nc2ccccc2)P(=O)(OC(C)C)OC(C)C)c1 (stereo unspecified) | 8 | -18% | 2% | 16µM* | 1% | ?
CC(C)NCC(O)c1ccc([N+](=O)[O-])cc1 (stereo unspecified) | / | / | / | -11% | / | 1%
CCOc1c(Cl)cc(CNc2ccc(S(N)(=O)=O)cc2)cc1OC | 27 | -20% | -8% | 16µM* | 0% | ?
COc1ccccc1N1CCN(Cc2ccc(SC)cc2)CC1 | -6 | ? | -35% | 21µM* | / | 16µM*
CC(C)(C)NC(=O)NC(=O)CN1CC=C(c2ccccc2)CC1 | -5 | ? | 3% | 13µM* | 2% | 16µM*
O=C(Nc1ccc(F)c([N+](=O)[O-])c1)c1cccn(Cc2ccccc2)c1=O | / | -9% | -13% | ? | -5% | -25%
CCCC(=O)Cl | / | / | / | / | 6% | /
CCOC(=O)[C@]12Cc3c(cc(OC)c(OC)c3OC)[C@H]1N(C(C)C)C(=O)c1cc(OC)ccc12 | -113* | / | / | 7.3µM* | / | 9.2µM*
COc1ccc(-n2c(O)c(/C=C3\C=Nc4ccc(Br)cc43)c(=O)[nH]c2=O)cc1 | 18 | -1% | 3% | ? | / | ?
SMILES | IL1B secr inh | TGFb inhibitor | HepG2 tox | DT40 TDP1 no CPT | TDP1 inh | TDP1 cell CPT
CNC(=O)[C@H]1C[C@@H]1[C@H](NP(=O)(c1ccccc1)c1ccccc1)c1ccccc1 | / | / | / | / | 6% | /
O=c1[nH]c2ccccc2n1C1CCN(C(c2nnnn2-c2ccc3c(c2)OCCO3)C2CC2)CC1 (stereo unspecified) | -3 | ? | -35% | 7.3µM* | / | 13µM*
NCCNCCNCCNCCN | / | / | / | -17% | 11% | 5%
CCCCOc1ccc(CN2C(=O)C(=O)c3cc(C)ccc32)cc1OC | / | -15% | -7% | 0.73µM* | -3% | 1µM*
CN1CC(C(=O)c2ccc(Cl)cc2)C(c2ccc(N(C)C)cc2)C1 (stereo unspecified) | ? | -16% | -35% | ? | 5% | 21µM*
c1ccc(-c2nn(-c3ccccc3)[n+](-c3ccccc3)n2)cc1 | 15 | 10µM* | -52% | 0.41µM* | / | 0.58µM*
CCCSc1ncc(Cl)c(C(=O)N(Cc2ccccc2)c2ccc(OC)cc2)n1 | / | / | -27% | 4.6µM* | 5% | 7.3µM*
C=C(C)[C@@]12OC3(c4ccccc4)O[C@@H]1[C@@H]1[C@@H]4O[C@]4(CO)[C@@H](O)[C@]4(O)C(=O)C(C)=C[C@H]4[C@@]1(O3)[C@H](C)[C@H]2OC(=O)/C=C/C=C/c1ccccc1 | / | / | / | / | 15% | /
